Data as given in PubChem BioAssay.
A number with no mark means an inactive call. Calls of active or inactive are those of the source.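 The calls were made as follows, unless noted: active = growth inhibition above 50% at the single 2 µM test dose, taken to imply half-maximal potency below 2 µM; inactive = the rest.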

Experiment: antimalarial activity against Dd2 strain (AID 2302);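 also: 0% = DMSO untreated growth and 100% = chloroquine plus artemisinin killed control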
Conditions: P. falciparum Dd2 in RBCs, LDH growth readout, 72 h; at 2 µM; active compounds read high
Work on `COc1c(CNCCCCCCNCc2cc(Cl)c3ccccc3c2OC)cc(Cl)c2ccccc12` yielded a growth inhibition of 45%. With `CCCc1cc(OC)c(CC2c3cccc(O)c3CCN2C)cc1OC` (stereo not given) the growth inhibition was 99% (active). With `CCOc1ccccc1CNc1nccc(NCc2ccccc2OC)n1` the growth inhibition was 66% (active). With `OCc1ccc2nc3c(cc2c1)-c1cccc2cccc-3c12` the growth inhibition was -1%. Work on `COc1ccc2ncc(F)c(CCN3CCC(NCc4cc5c(cn4)OCCS5)CC3)c2c1` yielded a growth inhibition of 40%. In the case of `CN1CCN(c2ccnc3ccc(NC(=O)Nc4ccc(Cl)c(Cl)c4)cc23)CC1`, the growth inhibition is reported as 17%. In the case of `CCN(CC)CCOc1ccc(C(O)(C#CC(O)(c2ccc(Br)cc2)c2ccc(OCCN(CC)CC)cc2)c2ccc(Br)cc2)cc1` (stereo not given), the growth inhibition is reported as 99% (active). In the case of `CC(=O)Nc1cccc(C(=O)Nc2ccc(-c3cccc(-c4nc5c(C)cccc5[nH]4)c3)cc2)c1`, the growth inhibition is reported as 50% (active). With `Cn1cncc1C(=O)Nc1cccc(-c2csc(-c3nc4ccccc4[nH]3)c2)c1` the growth inhibition was 64% (active). With `OCCN1CCN(c2nc(Nc3cccc(F)c3)c3cnn(-c4ccccc4)c3n2)CC1` the growth inhibition was 76% (active). Work on `Cc1cccc2[nH]c(-c3cccc(-c4ccc(NC(=O)COC(C)C)cc4)c3)nc12` yielded a growth inhibition of 11%. For `CN(C)CCC1CCCc2ccc(NC(=O)Nc3cccc(Cl)c3Cl)cc21` (stereo not given), the growth inhibition was 11%. For `FC(F)(F)c1ccc2nc(-c3ccc(-c4cccc(CNCc5cnn(-c6ccccc6)n5)c4)s3)[nH]c2c1`, the growth inhibition was 91% (active). Work on `O=C(NCCCN1CCOCC1)c1csc(Nc2ccc(Cl)c(Cl)c2)n1` yielded a growth inhibition of 23%. In the case of `CCN(CC)S(=O)(=O)c1ccc(C(C)NC(=O)c2ccccc2COc2ccccc2)cc1` (stereo not given), the growth inhibition is reported as 89% (active). In the case of `Cc1ccc(NC(=O)c2cccc(N3CCN(c4ccncc4)CC3)c2)cc1F`, the growth inhibition is reported as 72% (active). With `Cc1cc2nc(NC3=NC4(c5ccccn5)N=C(Nc5nc6cc(C)c(C)cc6[nH]5)NC4(c4ccccn4)N3)[nH]c2cc1C` (stereo not given) the growth inhibition was 62% (active). In the case of `CCN(CC)S(=O)(=O)c1ccc(C(=O)Oc2ccccc2N(Cc2ccc(OC)cc2)C2=NS(=O)(=O)c3ccccc32)cc1`, the growth inhibition is reported as 63% (active). `O=C(NC1CCN(Cc2ccsc2)CC1)c1ccc(-c2cccc(C(F)(F)F)c2)s1` gave a growth inhibition of 3%. With `O=[N+]([O-])c1ccc2nc(Nc3ccc(Cl)c(Cl)c3)c(Nc3ccc(Cl)c(Cl)c3)nc2c1` the growth inhibition was 99% (active). `Cc1cnc(CCNC(=O)c2cc(-c3ccc(Cl)cc3)cs2)[nH]1` gave a growth inhibition of 7%. For `Cc1cc(C(=O)CN2C(=O)NC3(CCOc4ccccc43)C2=O)c(C)n1Cc1ccc(F)cc1` (stereo not given), the growth inhibition was 84% (active). For `COc1cc2nc(N3CCN(c4nc(N)c5cc(OC)c(OC)cc5n4)CC3)nc(N)c2cc1OC`, the growth inhibition was 99% (active). For `CS(=O)(=O)Nc1ccc(-c2ccc3ccnc(N)c3c2)cc1`, the growth inhibition was 75% (active). With `COc1cc(CNCCCNc2nc3ccsc3c(=O)[nH]2)c2[nH]cc(Cl)c2c1` the growth inhibition was -2%. For `CN1CCC(c2c[nH]c3ccc(NC(=O)Nc4ccc(-c5ccncc5)cc4Cl)cc23)CC1`, the growth inhibition was 7%. With `NC1CCN(c2nc(NCCc3ccc(O)cc3)nc(NCc3ccccc3-c3ccc(C(F)(F)F)cc3)n2)CC1` the growth inhibition was 72% (active). In the case of `CN1CCCN(Cc2ccc(-c3cccc(NC(=O)c4cccc(Cl)c4)c3)cc2)CC1`, the growth inhibition is reported as 32%. For `Cc1cc(NC(=O)c2coc3cc(F)c(N4C[C@@H](C)N(C)[C@@H](C)C4)cc23)ccc1-n1ccnc1`, the growth inhibition was 42%. For `Oc1ccc(CCNc2nc(NCc3cccc(OCc4cccc(F)c4)c3)nc(N3CCNCC3)n2)cc1`, the growth inhibition was -7%. In the case of `Nc1nc(N)c2c(ccc3c2ccn3Cc2ccc(F)cc2)n1`, the growth inhibition is reported as 96% (active). For `Cc1[nH]c(C)c(C(F)(F)F)c(=O)c1-c1ccc(Oc2ccc(OC(F)(F)F)cc2)cc1`, the growth inhibition was 96% (active). Work on `COc1ccc2ccc(F)c(CC(=O)N3CCOC(CNCc4cccc(-c5ccc(F)cc5)n4)C3)c2n1` (stereo not given) yielded a growth inhibition of 1%. For `C[C@@H](CC1CCCCC1)OC(=O)N(C)[C@H]1CCN(C#N)C1`, the growth inhibition was 62% (active). In the case of `O=C(Nc1ccc(O)c(-c2nc3ccccc3[nH]2)c1)c1ccc([N+](=O)[O-])cc1`, the growth inhibition is reported as 45%. For `CN1CCc2cc(Br)c(O)cc2C1Cc1ccccc1Cl` (stereo not given), the growth inhibition was 88% (active). `O=S(=O)(Nc1ccc2nccc(N3CCNCC3)c2c1)c1ccc2c(Cl)cccc2c1` showed a growth inhibition of 2%. `CCC(C)c1ccc(NC(=O)Nc2ccc(Cn3ncc(N4CCCNCC4)c(Cl)c3=O)cc2)cc1` (stereo not given) showed a growth inhibition of 31%. For `COc1cc(-n2cnc3cc(-c4ccc([N+](=O)[O-])cc4)sc3c2=O)ccc1OCCN1CCCC1`, the growth inhibition was 79% (active). In the case of `C[C@H](N[C@H]1CCCc2c1[nH]c1ccc(Br)cc21)c1ccccc1`, the growth inhibition is reported as 95% (active).

Experiment: HepG2 cytotoxicity, primary screen, cytotoxicity control for P. falciparum antimalarial project, cell-based, ATP luminescence (AID 2303;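 active = inhibition above 50%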;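 also: 0% = DMSO wells and 100% = digitonin-killed cells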)
Conditions: HepG2 viability, 24-48 h, at 10 µM, active compounds read high
In the case of `COc1c(CNCCCCCCNCc2cc(Cl)c3ccccc3c2OC)cc(Cl)c2ccccc12`, the inhibition is reported as 100% (active). Work on `CCCc1cc(OC)c(CC2c3cccc(O)c3CCN2C)cc1OC` (stereo not given) yielded an inhibition of 3%. With `CCOc1ccccc1CNc1nccc(NCc2ccccc2OC)n1` the inhibition was 50% (active). Work on `OCc1ccc2nc3c(cc2c1)-c1cccc2cccc-3c12` yielded an inhibition of 16%. For `COc1ccc2ncc(F)c(CCN3CCC(NCc4cc5c(cn4)OCCS5)CC3)c2c1`, the inhibition was 4%. With `CN1CCN(c2ccnc3ccc(NC(=O)Nc4ccc(Cl)c(Cl)c4)cc23)CC1` the inhibition was 0%. In the case of `CCN(CC)CCOc1ccc(C(O)(C#CC(O)(c2ccc(Br)cc2)c2ccc(OCCN(CC)CC)cc2)c2ccc(Br)cc2)cc1` (stereo not given), the inhibition is reported as 99% (active). For `CC(=O)Nc1cccc(C(=O)Nc2ccc(-c3cccc(-c4nc5c(C)cccc5[nH]4)c3)cc2)c1`, the inhibition was 86% (active). In the case of `Cn1cncc1C(=O)Nc1cccc(-c2csc(-c3nc4ccccc4[nH]3)c2)c1`, the inhibition is reported as 15%. In the case of `OCCN1CCN(c2nc(Nc3cccc(F)c3)c3cnn(-c4ccccc4)c3n2)CC1`, the inhibition is reported as 89% (active). Molecule `Cc1cccc2[nH]c(-c3cccc(-c4ccc(NC(=O)COC(C)C)cc4)c3)nc12` has an inhibition of -4%. With `CN(C)CCC1CCCc2ccc(NC(=O)Nc3cccc(Cl)c3Cl)cc21` (stereo not given) the inhibition was 44%. `FC(F)(F)c1ccc2nc(-c3ccc(-c4cccc(CNCc5cnn(-c6ccccc6)n5)c4)s3)[nH]c2c1` showed an inhibition of 38%. With `O=C(NCCCN1CCOCC1)c1csc(Nc2ccc(Cl)c(Cl)c2)n1` the inhibition was 5%. Work on `CCN(CC)S(=O)(=O)c1ccc(C(C)NC(=O)c2ccccc2COc2ccccc2)cc1` (stereo not given) yielded an inhibition of -3%. `Cc1ccc(NC(=O)c2cccc(N3CCN(c4ccncc4)CC3)c2)cc1F` gave an inhibition of 43%. Molecule `Cc1cc2nc(NC3=NC4(c5ccccn5)N=C(Nc5nc6cc(C)c(C)cc6[nH]5)NC4(c4ccccn4)N3)[nH]c2cc1C` (stereo not given) has an inhibition of 3%. Molecule `CCN(CC)S(=O)(=O)c1ccc(C(=O)Oc2ccccc2N(Cc2ccc(OC)cc2)C2=NS(=O)(=O)c3ccccc32)cc1` has an inhibition of 0%. With `O=C(NC1CCN(Cc2ccsc2)CC1)c1ccc(-c2cccc(C(F)(F)F)c2)s1` the inhibition was 48%. `O=[N+]([O-])c1ccc2nc(Nc3ccc(Cl)c(Cl)c3)c(Nc3ccc(Cl)c(Cl)c3)nc2c1` gave an inhibition of 1%. In the case of `Cc1cnc(CCNC(=O)c2cc(-c3ccc(Cl)cc3)cs2)[nH]1`, the inhibition is reported as 12%. With `Cc1cc(C(=O)CN2C(=O)NC3(CCOc4ccccc43)C2=O)c(C)n1Cc1ccc(F)cc1` (stereo not given) the inhibition was 1%. Molecule `COc1cc2nc(N3CCN(c4nc(N)c5cc(OC)c(OC)cc5n4)CC3)nc(N)c2cc1OC` has an inhibition of 13%. `CS(=O)(=O)Nc1ccc(-c2ccc3ccnc(N)c3c2)cc1` gave an inhibition of 31%. With `COc1cc(CNCCCNc2nc3ccsc3c(=O)[nH]2)c2[nH]cc(Cl)c2c1` the inhibition was 29%. Work on `CN1CCC(c2c[nH]c3ccc(NC(=O)Nc4ccc(-c5ccncc5)cc4Cl)cc23)CC1` yielded an inhibition of 31%. Work on `NC1CCN(c2nc(NCCc3ccc(O)cc3)nc(NCc3ccccc3-c3ccc(C(F)(F)F)cc3)n2)CC1` yielded an inhibition of 18%. `CN1CCCN(Cc2ccc(-c3cccc(NC(=O)c4cccc(Cl)c4)c3)cc2)CC1` showed an inhibition of 33%. In the case of `Cc1cc(NC(=O)c2coc3cc(F)c(N4C[C@@H](C)N(C)[C@@H](C)C4)cc23)ccc1-n1ccnc1`, the inhibition is reported as -9%. For `Oc1ccc(CCNc2nc(NCc3cccc(OCc4cccc(F)c4)c3)nc(N3CCNCC3)n2)cc1`, the inhibition was 27%. For `Nc1nc(N)c2c(ccc3c2ccn3Cc2ccc(F)cc2)n1`, the inhibition was 66% (active). Molecule `Cc1[nH]c(C)c(C(F)(F)F)c(=O)c1-c1ccc(Oc2ccc(OC(F)(F)F)cc2)cc1` has an inhibition of 0%. In the case of `COc1ccc2ccc(F)c(CC(=O)N3CCOC(CNCc4cccc(-c5ccc(F)cc5)n4)C3)c2n1` (stereo not given), the inhibition is reported as 5%. Work on `C[C@@H](CC1CCCCC1)OC(=O)N(C)[C@H]1CCN(C#N)C1` yielded an inhibition of 4%. In the case of `O=C(Nc1ccc(O)c(-c2nc3ccccc3[nH]2)c1)c1ccc([N+](=O)[O-])cc1`, the inhibition is reported as -2%. Work on `CN1CCc2cc(Br)c(O)cc2C1Cc1ccccc1Cl` (stereo not given) yielded an inhibition of 2%. With `O=S(=O)(Nc1ccc2nccc(N3CCNCC3)c2c1)c1ccc2c(Cl)cccc2c1` the inhibition was 11%. With `CCC(C)c1ccc(NC(=O)Nc2ccc(Cn3ncc(N4CCCNCC4)c(Cl)c3=O)cc2)cc1` (stereo not given) the inhibition was -6%. For `COc1cc(-n2cnc3cc(-c4ccc([N+](=O)[O-])cc4)sc3c2=O)ccc1OCCN1CCCC1`, the inhibition was 44%. With `C[C@H](N[C@H]1CCCc2c1[nH]c1ccc(Br)cc21)c1ccccc1` the inhibition was 58% (active).
